Drawing on PubChem BioAssay (EPA / NIEHS), this text covers outcome and AC50 for 40 compounds.

Calls of active or inactive are those of the source. Rule for the calls: active = hit-call score of the fitted dose curve at least 0.9, where 1 is the maximum; inactive = score below 0.9.

Hepatocyte nuclear factor 6 (Homo sapiens), sequence (Q9UBC0 whole entry, looked up): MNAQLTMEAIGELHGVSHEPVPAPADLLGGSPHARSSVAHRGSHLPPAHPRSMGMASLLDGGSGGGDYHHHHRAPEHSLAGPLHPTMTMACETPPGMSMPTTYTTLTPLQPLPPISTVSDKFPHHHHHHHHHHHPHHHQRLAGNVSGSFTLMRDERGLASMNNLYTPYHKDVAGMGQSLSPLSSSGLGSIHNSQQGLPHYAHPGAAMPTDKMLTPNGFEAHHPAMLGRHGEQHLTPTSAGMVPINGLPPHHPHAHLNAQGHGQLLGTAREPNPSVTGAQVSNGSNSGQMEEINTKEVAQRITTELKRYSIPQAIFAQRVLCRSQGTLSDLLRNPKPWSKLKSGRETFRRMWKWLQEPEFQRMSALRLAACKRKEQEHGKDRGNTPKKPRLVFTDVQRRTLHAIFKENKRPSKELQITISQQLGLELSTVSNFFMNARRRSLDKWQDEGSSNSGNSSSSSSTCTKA

The assay deals with Hepatocyte nuclear factor 6 (Homo sapiens) (UniProt Q9UBC0). Description: ATG_HNF6_CIS: Attagene CIS-FACTORIAL HepG2 Assay for human Hepatocyte Nuclear Factor 6 (HNF6) (AID 2282952). As to conditions: HepG2 Attagene cis-factorial HNF6 reporter transcription; actives raise or lower the signal. How it is done:
ATG_CIS is a cell-based, multiplexed-readout assay that uses HepG2, a human liver cell line, with measurements taken at 24 hours after chemical dosing in a 24-well plate.ATG_HNF6_CIS is one of 52 assay component(s) measured or calculated from the ATG_CIS assay. It is designed to make measurements of mRNA induction, a form of inducible reporter, as detected with fluorescence intensity signals by Reverse transcription polymerase chain reaction (RT-PCR) and Capillary electrophoresis technology.Data from the assay component ATG_HNF6_CIS was analyzed into 1 assay endpoint. This assay endpoint, ATG_HNF6_CIS, was analyzed with bidirectional fitting relative to DMSO as the negative control and baseline of activity. Using a type of inducible reporter, measures of mRNA for gain or loss-of-signal activity can be used to understand the reporter gene at the transcription factor-level as they relate to the gene ONECUT1. Furthermore, this assay endpoint can be referred to as a primary readout, because this assay has produced multiple assay endpoints where this one serves a reporter gene function. To generalize the intended target to other relatable targets, this assay endpoint is annotated to the dna binding intended target family, where the subfamily is homeobox protein.
Human liver HepG2 cells are transiently transfected with multiple reporter transcription units (MRTUs) in 6-well plates using FuGene 6 reagent (Roche; 3 ml FuGene/1 mg DNA). The MRTU constructs are regulated by a cis-regulating element (promoter). […] A major difference between the CIS and TRANS system is that in CIS activities of endogenous TFs are measured, whereas the TRANS assay evaluates changes in activities of exogenous, chimeric NR-Gal4 proteins. […] At the end of 24 hour incubation, total RNA was isolated using TriZol reagent (Invitrogen). The isolated RNA is then reverse-transcribed using oligo(dT) primer and Mo-MLV reverse transcriptase (Invitrogen) with DNAse I (Ambion) treatment for 30 min. The one-tenth of the produced cDNA was amplified by PCR using Taq DNA polymerase (Invitrogen) and two reporter sequence-specific primers. The PCR products were fluorescently labeled by primer extension with 6-arboxyfluorescein (6-FAM) 5'-labeled reporter sequence-specific primer (2 min at 95 C, 20 s at 68 C and 10 min at 72 C) and these products were digested with 5U of HpaI (New England Biolabs) for 2h at 37 C. The fragments were purified using Qiaquick PCR columns (Qiagen), analyzed on an ABI 3130xL genetic analyzer (Applied Biosystems) with peak positions identified by using a set of X-rhodamine (ROX)-labeled MapMarker1000 molecular weight standards (BioVentures). The raw capillary electrophoresis data was processed using Attagraph software (Attagene).
As to `Nc1ccccc1[N+](=O)[O-]`, the call was inactive. Regarding `O=C1c2ccccc2C(=O)c2c(O)ccc(O)c21`, the outcome was inactive. Turning to `CCOC(=O)C(C#N)=C(c1ccccc1)c1ccccc1`, the outcome was inactive. Take `O=[N+]([O-])c1cccc(Cl)c1`: the outcome was inactive. In the case of `Cc1ccc(S(=O)(=O)Oc2ccc(N=Nc3ccc(-c4ccc(N=Nc5c(O)ccc6cc(S(=O)(=O)O)cc(S(=O)(=O)O)c56)c(C)c4)cc3C)cc2)cc1`, the compound was classed as inactive. For `CCc1ccc(O)c(OC)c1`, the call was inactive. For `CC1(C)C(=O)N(Cl)C(=O)N1Br`, the call was inactive. Turning to `O=Cc1ccccc1S(=O)(=O)O`, the compound was called inactive. Still for that read-out and setting: to `CCCCCc1ccco1` belongs “inactive”; to `CC1(C)C2=CCCC(C)(C)[C@]23CC[C@H]1C3`, “inactive”; to `CCC1(c2ccccc2)C(=O)NCNC1=O`, “inactive”.

`COc1cc(C(C)C)ccc1C`: the compound was called inactive. Turning to `CCCC[P+](CCCC)(CCCC)CCCC`, the compound was classed as inactive. Regarding `[Cl][Au]([Cl])[Cl]`, the compound was classed as inactive. The same measure, in the same setting: the value for `CC(C)(N=C=O)c1cccc(C(C)(C)N=C=O)c1` was “inactive”; that for `CCCC(O)C(O)CO` (stereo not given) was “inactive”; that for `Cc1ccc2c(c1)C(=O)OC2=O` was “inactive”. For `CCC(C)c1cc([N+](=O)[O-])cc([N+](=O)[O-])c1OC(=O)OC(C)C` (stereo not given), the result was inactive. In general, AC50 refers to the concentration giving half of the maximal activity seen. Turning to `O=C(CC(=O)c1ccccc1)c1ccccc1`, the AC50 was 145 µM (active). In the case of `CC1CCC(C(C)C)C(O)C1` (stereo not given), the outcome was inactive. As to `O=c1[nH]c(=O)c2cn[nH]c2[nH]1`, the compound was called inactive. On to `CC(Oc1cc(Cl)ccc1Cl)C(=O)O` (stereo not given), for which the call was inactive.

Regarding `CCC(=O)OCCOc1ccccc1`, the outcome was inactive. With `C=CC(=C)CCCC(C)(C)OC(C)=O`, the compound was classed as inactive. In the case of `CC1=C(Br)C(=O)C(Br)=C/C1=C(/c1ccccc1S(=O)(=O)O)c1cc(Br)c(O)c(Br)c1C`, the compound was classed as inactive.

For the compound `O=C(O)CCCCCCCCCCCC(=O)O`, the result was inactive. On to `CCCCCC(C)=O`, for which the result was inactive. As to `COCCOC(=O)c1ccccc1C(=O)OCCOC`, the compound was classed as inactive. `CC(C)c1ccccc1O`: the outcome was inactive.

Turning to `C1CCCCC1`, the compound was classed as inactive. Still for that read-out and setting: to `OCCCCC(O)CO` (stereo not given) belongs “inactive”. Regarding `CCc1cc(C(C)(C)C)c(O)c(C(C)(C)C)c1`, the result was inactive. For `C=CC(C)C#N` (stereo not given), the result was inactive. On to `CCCC(=O)c1ccccc1`, for which the compound was called inactive.

In the case of `C[C@H]1C[C@@H](O)CC(C)(C)C1`, the outcome was inactive.

As for `COc1ccc(N)c([N+](=O)[O-])c1`, the compound was called inactive. On the same count and under the same terms, the value for `COc1cc(Cl)c(OC)cc1N` was “inactive”; that for `CCCCOC(=O)CCCCCCCC(=O)OCCCC` was “inactive”; that for `CCCCCCCCCC(C)C=O` (stereo not given) was “inactive”.

As to `CCCC(=O)C(CC)Sc1ccoc1C` (stereo not given), the compound was called inactive.
